Measurements taken from PubChem BioAssay AID485297 (National Center for Advancing Translational Sciences (NCATS), 2010).
The whole screen tested about 320,000 compounds, of which about 9,100 (2.8%) were called active. Roughly 3% stayed inconclusive and do not appear here. This is one part of a sample in which actives are shown more often than they occur. Values without a mark were called inactive. Calls come from the whole dose curve; as a rule, active = well fitted activation curve with a large enough effect; inconclusive = small, poorly fitted or top-dose-only effect; inactive = no such curve, though single readings can be large or run the other way.

Assay: qHTS Assay for Rab9 Promoter Activators; note: nearly all actives have a fitted effect of over 60% in size; for activation, negative = inhibition: % of control where 0% means no effect
Conditions: Huh7 Rab9 promoter-luciferase reporter, luminescence, 24 h; series mostly up to 9.22 µM; activation, negative = inhibition: at the top concentration
Outline: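 Cell-based reporter: Huh7 stable for Rab9 promoter-driven luciferase, plated in reduced-serum medium with 10% FBS at 1500 cells/well, compound-treated 24 h at 37 °C, luminescence read after 10 min reagent.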
Potency is the fitted concentration of half-maximal effect.

Compound | activation, negative = inhibition | Potency
CC(NCC(=O)Nc1ccccc1C(=O)NC1CC1)c1ccccc1Cl (stereo not given) | -1.93% | –
COC(=O)c1cc(NS(=O)(=O)c2ccc3c(c2)c(=O)n(C)c(=O)n3C)cc(C(=O)OC)c1 | -1.46% | –
CCCc1ccc(OCCNC(=O)c2ccco2)cc1 | 28.3% | –
CC(=O)Nc1ccc(S(=O)(=O)Nc2nc(-c3ccc(C(C)(C)C)cc3)cs2)cc1 | -2.13% | –
Cc1ccc(OCC(=O)N2CCN(S(=O)(=O)c3ccc(Cl)s3)CC2)cc1C | -6.05% | –
O=C(COC(=O)c1ccccc1Br)Nc1nnc(-c2ccccc2)o1 | 1.02% | –
CC(C)n1ncc2c(C(=O)NCc3ccccc3CN(C)C)cc(C3CC3)nc21 | -0.739% | –
Cc1nc(-c2ccc([N+](=O)[O-])cc2)c(-c2ccccc2)o1 | 0.201% | –
Cc1ccc(Nc2nc(N3CCOCC3)nc(N3CCOCC3)n2)cc1Cl | 0.834% | –
O=C(Nc1ccc2sc3ccccc3c(=O)c2c1)c1ccccc1Cl | – | 2.82 µM (active)
O=C(Nc1cccc(NC(=O)c2ccccc2[N+](=O)[O-])c1)c1ccccc1Cl | 3.77% | –
O=C(CN1CCN(S(=O)(=O)c2ccc(Cl)s2)CC1)N1CCCCC1 | 1.18% | –
CCOc1ncccc1C(=O)OCC(=O)Nc1cccc(S(=O)(=O)N2CCCCCC2)c1 | -0.596% | –
COc1ccccc1OCC(=O)OCc1cc(-c2ccco2)on1 | 1.46% | –
Cc1cc(C(F)(F)F)nn1-c1nc(-c2ccco2)cc(C(F)(F)F)n1 | 1.18% | –
Cc1cc(C(=O)NNC(=O)c2ccccc2O)c(C)o1 | -2.2% | –
CCCCCN1CC(O)=C(c2nc(-c3ccc(Cl)cc3)cs2)C1=N | -1.52% | –
CC(C)CNC(=S)Nc1ccc(F)cc1 | -7.72% | –
CC(=O)NC12CC3CC(C1)CC(C(=O)N1CCN(C(=O)c4ccco4)CC1)(C3)C2 | 2.91% | –
O=C(Nc1cc(C(F)(F)F)ccc1Cl)C(=O)N1CCCCC1 | -2.62% | –
CC1(NC(=O)CCS(=O)(=O)c2ccc(Cl)cc2)CCS(=O)(=O)C1 (stereo not given) | -0.164% | –
Cn1c(-c2ccco2)nc2cc3ccccc3cc21 | – | 3.98 µM (active)

Compound | activation, negative = inhibition | Potency
C=C1CCC(N(O)c2cc(C)on2)C(=C)CCC2C1CC2(C)C (stereo not given) | -1.42% | –
O=C(c1ccc(Cl)cc1)c1cnc(Nc2ccccc2)s1 | – | 3.98 µM (active)
CCOC(=O)C1(Cc2ccccc2C)CCCN(C(=O)CCc2c(C)noc2C)C1 (stereo not given) | 0.805% | –
CN(CC(=O)Nc1ccc(F)c(F)c1F)C(=O)Cn1cnc2c1c(=O)n(C)c(=O)n2C | 0.736% | –
CC(C)C(=O)Nc1c(O)c2ccccc2[nH]c1=O | -2.25% | –
COc1cc(/C=N\Nc2ccc([N+](=O)[O-])cn2)ccc1OCC(=O)O | -1.14% | –
COc1ccc(C(=O)NNC(=O)c2cnccn2)cc1[N+](=O)[O-] | 0.405% | –
COc1ccc(S(=O)(=O)N2CCOCC2)cc1NC(=O)c1ccc(OCC(C)C)c(OC)c1 | -5.03% | –
CCOC(=O)c1sc(NC(=O)c2cc(S(=O)(=O)N3CCOCC3)ccc2C)nc1C | -2.46% | –
COc1ccc(CNC(=O)c2ccc(NS(=O)(=O)c3ccc4[nH]c(=O)[nH]c4c3)cc2)cc1OC | 0.821% | –
Clc1cccc(N=C2NN=C(c3ccc4c(c3)OCCO4)CS2)c1 | – | 3.55 µM (active)
CC(C(=O)NC1CCCC1)N1CCN(S(=O)(=O)c2ccccc2Cl)CC1 (stereo not given) | -5% | –
O=c1oc2ccc(C#CC3(O)CCCCC3)cc2cc1-n1cc(-c2ccsc2)nn1 | -3.91% | –
Cc1nn(Cc2ccccc2)c(C)c1C(=O)N1CCN(CC(=O)Nc2ccccc2Cl)CC1 | -0.872% | –
Cc1ccc2nc(-c3ccc(Br)cc3)cn2c1 | – | 0.316 µM (active)
O=C(CSc1nnc(N2CCOCC2)n1-c1cccc(F)c1)N1CCN(c2ccccn2)CC1 | -1.86% | –
COc1cc([N+](=O)[O-])ccc1NC(=O)COC(=O)CCOc1ccc(C)cc1 | -12.9% | –
Cc1cccc(NC(=O)CN2CCN(CC(=O)NCC3(N4CCCCC4)CCCCC3)CC2)c1C | -5.48% | –
O=C(NCCSc1ccccc1)c1ccco1 | – | 3.55 µM (active)
O=C(Nc1cc(S(=O)(=O)N2CCOCC2)ccc1OCC(F)(F)F)c1ccc(N2CCCC2=O)cc1 | 0.24% | –
COc1ccc(-c2[nH]nc(-c3ccccc3)c2-c2nc3ccccc3[nH]2)cc1 | -2.29% | –
COC(=O)c1ccc(C(=O)NC2CC(C)(C)Cc3c2cnn3-c2ccc(F)cc2)nc1 (stereo not given) | 0.0943% | –

Compound | activation, negative = inhibition | Potency
CCOc1ccc(OCc2cccc(C(=O)N(CC)CC)c2)cc1 | – | 0.141 µM (active)
Brc1ccc(CN2CC[C@H]3C=CCc4cccc(c43)C2)cc1 | -3.17% | –
O=C(Nc1ccc(Cl)cc1)OCc1cc(-c2ccccc2)on1 | 0.695% | –
O=C(COc1cccc(-n2cnnn2)c1)NCCC1=CCCCC1 | -3.87% | –
CCc1ccc(NC(=O)N2CCc3ccccc3C2)cc1 | – | 2.24 µM (active)
Cn1nc(-c2ccccc2)c2cc([N+](=O)[O-])ccc21 | -3.2% | –
O=[N+]([O-])c1ccccc1SNc1ccccn1 | -3.18% | –
CCc1ccc(N(CC(=O)NCc2cccnc2)S(=O)(=O)c2ccccc2)cc1 | – | 3.55 µM (active)
COc1ccc(-c2cn3ccsc3n2)cc1 | – | 0.708 µM (active)
Cc1cc(NC(=O)c2ccco2)c(=O)n(Cc2c(F)cccc2Cl)c1 | -1.33% | –
COc1ccc(-c2cn3ccc(C)cc3n2)cc1 | – | 0.112 µM (active)
Cc1[nH]n(C(N)=S)c(=O)c1N=Nc1ccc(Cl)cc1Cl | – | 3.98 µM (active)
C/C(=N\NC(=S)Nc1ccc(C)cc1)c1cc2ccccc2o1 | -2.42% | –
Cc1ccc(C)c(NC(=O)CSc2nc3c(oc4ccccc43)c(=O)n2-c2ccccc2)c1 | 1.35% | –
O=C(COC(=O)c1ccccn1)NNC(=O)c1ccc([N+](=O)[O-])cc1 | -4.35% | –
O=C(NCC(=O)N1CCCCCCC1)c1ccccc1Cl | 19.2% | –
O=C(Nc1ccccc1)c1ccc2c(c1)OCCCO2 | – | 0.562 µM (active)
O=C1OC2(CCCCC2)CC2=C1C1O[C@](c3ccsc3)(Cc3ccccc31)O2 | 1.46% [at 1.84 µM] | –
Cc1cc(NC(=O)COc2ccccc2C#N)no1 | – | 3.55 µM (active)
Cc1cccc(NC(=O)c2ccc3ccccc3n2)n1 | – | 3.16 µM (active)
Cc1ccc(NC(=O)CN(C)C(=O)c2cccc(S(=O)(=O)N3CCCC3)c2)cc1 | 1.79% | –
Cc1cccc(-n2cnc(C(=O)Nc3cccnc3)c2)n1 | – | 2.24 µM (active)

Compound | activation, negative = inhibition | Potency
COc1cc(OC)cc(C(=O)NCC(=O)OCc2csc(-c3ccccc3)n2)c1 | -5.11% | –
COc1cccc(C(=O)N/N=C(\C)c2cccc(NC(=O)c3ccc(F)cc3)c2)c1OC | 0.209% | –
O=C(/C=C/c1ccco1)Nc1ccc(Oc2ccccc2)cc1 | – | 3.98 µM (active)
COc1ccc(Cc2nnc(NC(=O)c3ccc(OC)cc3OC)s2)cc1 | 28.2% | –
CC(=O)c1cc(C#N)c(SCC(=O)Nc2nccs2)nc1C | – | 1.26 µM (active)
CCOc1ccc(NC(=O)CN(C)C(=O)CSc2ccccc2)cc1OCC | 0.0845% | –
O=C(CN1C(=O)c2ccccc2S1(=O)=O)NC1CCCCC1 | 15% | –
Cc1ccc(NC(=O)c2csc3c2CCCC3)cc1 | – | 1.41 µM (active)
O=C(CNC(=O)c1cccs1)N/N=C/c1cccc(Br)c1 | 3.62% | –
CC(=O)Oc1ccc(-c2cccc(C(=O)N3CCCCC3)c2)cc1 | 11.6% | –
CCOC(=O)C1CCN(C(=O)c2cccc(S(=O)(=O)N(CC)c3ccccc3)c2)CC1 | -4.21% | –
COc1cc(C(=O)NCC2(c3ccccc3)CCCC2)ccc1OC(C)C | -3.81% | –
COc1cccc(-c2nc(CS(=O)CC(=O)NCc3ccc(F)cc3)c(C)o2)c1 (stereo not given) | -0.564% | –
O=C(Oc1cccc(NC2=NS(=O)(=O)c3ccccc32)c1)c1ccncc1 | 1.05% | –
O=C(NCCC1=CCCCC1)c1ccc(Cl)c([N+](=O)[O-])c1 | 3.78% | –
O=C(OCc1nnc(-c2ccccc2)o1)c1ccc2c(c1)C(=O)N(CCc1ccccc1)C2=O | -10.1% | –
N/C(=N\OC(=O)N1c2ccccc2Sc2ccccc21)c1ccc(Br)cc1 | -1.25% | –
Nc1cccc(CCc2nc3ccccc3[nH]2)c1 | 3.01% | –
COc1ccc(/C(C)=N/Nc2cc(C(F)(F)F)ccc2Cl)c(OC)c1 | -5.83% | –
CCOC(=O)c1sc(NC(=O)c2sc(C)nc2C)nc1C | -29.6% | –
CC(C)CNC(=O)C(=O)NCc1ccccc1 | -4.96% | –
Cc1occc1-c1nnc(SCC(=O)NC2(C#N)CCCC2)n1C | -3.34% | –

Compound | activation, negative = inhibition | Potency
c1ccc(CSc2nnc(-c3ccco3)n2Cc2ccccc2)cc1 | – | 3.55 µM (active)
C=CCNc1nc(Nc2ccc(Cl)cc2)nc(OC)n1 | 14.8% | –
O=C(O)c1cccc(N2C(=O)Nc3ccccc3N2O)c1 | -0.52% | –
O=C(Nc1ccc(Cl)cc1)c1cccc(OC(=S)N2CCOCC2)c1 | -16.8% | –
COc1ccc(CC2c3cc(OC)c(OC)cc3CC[N+]2(C)CCC(=O)OCCCCCOC(=O)CC[N+]2(C)CCc3cc(OC)c(OC)cc3C2Cc2ccc(OC)c(OC)c2)cc1OC (stereo not given) | -6.08% | –
c1c2c(cc3sc(N4CCCCC4)nc13)OCCO2 | – | 0.355 µM (active)
COc1ccc(C(=O)OCC(=O)N2CC(=O)Nc3ccccc32)cc1Br | -0.57% | –
N#Cc1c(NC(=O)C2CC(Cl)=CCC2C(=O)O)sc2c1CCCCC2 (stereo not given) | 0.959% | –
CCOC(=O)c1c(C)[nH]c(C(=O)OCC(=O)c2ccc(OC)cc2OC)c1C | 3.1% | –
C/C(=N\NC(=O)OC(C)(C)C)c1ccc[nH]1 | – | 2.82 µM (active)
CC(=O)Nc1cc2ccc(OC(C)=O)cc2oc1=O | 3.39% | –
CC(C)(C)n1ncc2c(=O)n(Cc3c(Cl)cccc3Br)cnc21 | -2.66% | –
O=C(NCc1ccc2c(c1)OCO2)c1ccc(Cl)s1 | 13% | –
O=C(CN1CCCSc2ccccc21)N1CCN(S(=O)(=O)c2ccccc2)CC1 | -0.455% | –
CC1(C)CC(=O)C=C(c2ccc3ncccc3c2)C1 | -3.31% | –
COCCNc1nnc(SCC(=O)NNC(=O)c2ccco2)s1 | 1.51% | –
O=C(CSCc1ccccc1)N1CCc2ccccc21 | – | 1.78 µM (active)
O=C(Nc1cccc(Cl)c1)Nc1nnc(-c2ccccc2)o1 | -0.239% | –
COc1ccc(Oc2c(Cl)cnn(-c3ccccc3)c2=O)cc1 | -8.14% | –
COc1ccccc1N1CCN(CC(=O)Nc2ccnn2C2CCCC2)CC1 | -1.51% | –
COc1ccccc1P(=O)(c1ccccc1)c1ccccc1NC(C)=O (stereo not given) | -1.37% | –
COC(=O)C1CCN(CC(N)=O)CC1 | 0.0472% | –
